From PubChem BioAssay
Several values for one entry are separate records, joined by “and”; a condition that tells them apart may be missing. Equal entries are not always repeated. Unmarked numbers belong to inactive results. Activity calls are given as the source filed them. Rule as the data show it, unless noted: active = inhibition above about 44%; inactive = the rest.

What was measured:
[1] = molecular target: Nuclear receptor coactivator 3 (Homo sapiens) (UniProt Q9Y6Q9); test: NCOA3 GAL4-fusion reporter inhibition – cell-based, luminescence, quadruplicate, confirmation (AID 588792;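 active = mean inhibition over 43.08%, the solvent-only control mean plus 3 SD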;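 also: 0% = DMSO treated cells and 100% = gossypol at 36 µM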); details: HEK293 GAL4-SRC3 luciferase reporter, at 3.6 µM, active compounds read high
[2] = test system: transactivating tegument protein VP16 (Human herpesvirus 1), Gal4-VP16 luciferase reporter; test: repression of VP16-driven luciferase reporter – cell-based, luminescence, high throughput, counter-screen for SRC3 inhibitor project (AID 588794; in the data active = inhibition above about 30%); details: mammalian cells, at 3.6 µM, active compounds read high
[3] = StAR promoter reporter inhibitors, counter-screen for LRH-1 inverse agonist project, cell-based, luminescence, high throughput (AID 651611; in the data active = inhibition above about 28%); details: StAR promoter luciferase reporter counterscreen, at 3.6 µM, active compounds read high
[4] = molecular target: Nuclear receptor subfamily 5 group A member 2 (Homo sapiens) (UniProt O00482); test: NR5A2 activity suppression in reporter cells – cell-based, luminescence, confirmation (AID 651613; in the data active = inhibition above about 42%;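 also: HEK293T cells co-transfected with LRH-1 and StAR promoter luciferase reporter; 0% = vehicle wells and 100% = parental cells lacking receptor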); details: cell-based LRH-1 luciferase reporter, inverse agonism; at 3.6 µM; active compounds read high
[5] = molecular target: Steroidogenic factor 1 (Homo sapiens) (UniProt Q13285); test: inverse agonism at SF1 nuclear receptor – cell-based, luminescence, high throughput, counter-screen for LRH-1 inverse agonist project (AID 651614); details: cell-based SF1 luciferase reporter, at 3.6 µM, active compounds read high;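 also: cells cotransfected with StAR promoter reporter and SF1 expression vector; 0% = vehicle on cells with receptor and 100% = vehicle on cells lacking receptor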
[6] = compounds suppressing VP16-driven luciferase signal – cell-based, luminescence, high throughput, counter-screen for LRH-1 inverse agonist project (AID 651615; in the data active = inhibition above about 33%); details: Gal4-VP16 luciferase reporter cells, at 3.6 µM, active compounds read high

Chain of Steroidogenic factor 1 (Homo sapiens) (Q13285 whole entry, looked up, the tested form may be a part): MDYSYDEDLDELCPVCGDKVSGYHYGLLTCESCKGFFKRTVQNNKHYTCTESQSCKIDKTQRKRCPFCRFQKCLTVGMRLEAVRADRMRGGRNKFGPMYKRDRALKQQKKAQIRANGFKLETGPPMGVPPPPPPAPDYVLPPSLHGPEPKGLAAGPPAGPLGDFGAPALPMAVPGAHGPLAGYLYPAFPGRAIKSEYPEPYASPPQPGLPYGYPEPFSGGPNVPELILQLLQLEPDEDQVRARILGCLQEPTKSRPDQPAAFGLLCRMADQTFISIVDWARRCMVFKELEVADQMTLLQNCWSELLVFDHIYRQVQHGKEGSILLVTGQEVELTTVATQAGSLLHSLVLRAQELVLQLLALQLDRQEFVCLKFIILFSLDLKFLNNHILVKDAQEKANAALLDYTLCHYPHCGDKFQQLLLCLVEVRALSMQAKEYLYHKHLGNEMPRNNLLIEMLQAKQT
Chain of Nuclear receptor subfamily 5 group A member 2 (Homo sapiens) (O00482 whole entry, looked up): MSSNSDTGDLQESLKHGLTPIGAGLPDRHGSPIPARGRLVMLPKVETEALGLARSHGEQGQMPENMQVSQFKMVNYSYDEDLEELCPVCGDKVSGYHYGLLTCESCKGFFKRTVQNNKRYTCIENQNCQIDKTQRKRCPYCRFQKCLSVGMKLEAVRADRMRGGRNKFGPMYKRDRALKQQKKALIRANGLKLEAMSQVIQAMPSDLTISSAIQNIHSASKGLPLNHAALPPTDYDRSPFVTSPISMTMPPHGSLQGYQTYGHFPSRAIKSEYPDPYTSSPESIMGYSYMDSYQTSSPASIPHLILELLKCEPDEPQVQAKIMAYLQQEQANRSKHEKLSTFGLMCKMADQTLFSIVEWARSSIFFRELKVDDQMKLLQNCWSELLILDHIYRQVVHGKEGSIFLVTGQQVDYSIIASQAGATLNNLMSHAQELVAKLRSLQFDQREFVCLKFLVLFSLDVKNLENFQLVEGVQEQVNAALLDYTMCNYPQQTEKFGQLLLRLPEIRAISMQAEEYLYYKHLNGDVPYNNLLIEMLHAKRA
Chain of Nuclear receptor coactivator 3 (Homo sapiens) (Q9Y6Q9 whole entry, looked up, the tested form may be a part): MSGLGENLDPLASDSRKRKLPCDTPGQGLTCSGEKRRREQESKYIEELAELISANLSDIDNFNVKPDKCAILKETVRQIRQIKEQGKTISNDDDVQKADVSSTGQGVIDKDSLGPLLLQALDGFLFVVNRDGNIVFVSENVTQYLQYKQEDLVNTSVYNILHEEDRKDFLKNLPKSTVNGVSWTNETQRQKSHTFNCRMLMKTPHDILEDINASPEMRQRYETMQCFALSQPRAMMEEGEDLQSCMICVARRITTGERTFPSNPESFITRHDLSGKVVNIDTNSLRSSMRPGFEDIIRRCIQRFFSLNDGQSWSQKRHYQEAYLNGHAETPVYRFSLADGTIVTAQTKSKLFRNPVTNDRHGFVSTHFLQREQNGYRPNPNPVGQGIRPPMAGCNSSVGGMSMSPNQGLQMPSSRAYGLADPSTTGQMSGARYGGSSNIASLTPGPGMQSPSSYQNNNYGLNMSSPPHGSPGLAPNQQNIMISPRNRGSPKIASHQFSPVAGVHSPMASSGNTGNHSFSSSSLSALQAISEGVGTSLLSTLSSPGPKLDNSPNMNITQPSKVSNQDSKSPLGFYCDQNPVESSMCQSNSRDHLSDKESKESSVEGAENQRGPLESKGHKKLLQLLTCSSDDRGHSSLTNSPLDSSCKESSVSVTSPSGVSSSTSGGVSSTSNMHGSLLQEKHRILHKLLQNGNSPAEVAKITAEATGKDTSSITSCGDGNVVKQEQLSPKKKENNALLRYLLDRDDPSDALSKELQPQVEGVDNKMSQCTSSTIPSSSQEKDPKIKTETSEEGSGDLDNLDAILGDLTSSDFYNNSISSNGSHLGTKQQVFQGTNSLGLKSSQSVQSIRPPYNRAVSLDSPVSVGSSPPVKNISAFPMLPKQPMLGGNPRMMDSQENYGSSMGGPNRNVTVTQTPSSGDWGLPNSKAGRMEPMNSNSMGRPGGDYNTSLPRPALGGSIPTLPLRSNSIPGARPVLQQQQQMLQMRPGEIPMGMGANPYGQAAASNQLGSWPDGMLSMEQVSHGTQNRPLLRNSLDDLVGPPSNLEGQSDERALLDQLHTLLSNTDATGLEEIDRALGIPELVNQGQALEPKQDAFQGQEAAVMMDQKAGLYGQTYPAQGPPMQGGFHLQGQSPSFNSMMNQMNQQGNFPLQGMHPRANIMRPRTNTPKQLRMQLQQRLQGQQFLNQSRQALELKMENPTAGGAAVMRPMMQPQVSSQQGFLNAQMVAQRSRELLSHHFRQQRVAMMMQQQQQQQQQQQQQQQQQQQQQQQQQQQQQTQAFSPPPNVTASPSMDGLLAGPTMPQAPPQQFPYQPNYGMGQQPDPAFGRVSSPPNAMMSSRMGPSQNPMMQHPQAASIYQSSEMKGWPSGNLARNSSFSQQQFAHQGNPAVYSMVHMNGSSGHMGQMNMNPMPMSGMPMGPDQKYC

Structure (SMILES): Cc1cc(C(=O)NC2CCCc3c2cnn3-c2ccc(C)c(C)c2)n(C)n1 (stereo not drawn)
- inhibition [1]: 21.1%
- inhibition [2]: 52.5% (active)
- inhibition [3]: 33.4% (active)
- inhibition [4]: 62% (active)
- inhibition [5]: 57.4% (active)
- inhibition [6]: 67.1% (active)

Structure (SMILES): c1cnc2c(c1)ccc1cccnc12
- inhibition [1]: 42.2%
- inhibition [2]: 31.6% (active)
- inhibition [3]: 70.5% (active) and 77.1% (active)
- inhibition [4]: 104% (active)
- inhibition [5]: 59.1% (active) and 70.5% (active)
- inhibition [6]: 50.6% (active) and 74.9% (active)

Structure (SMILES): Cc1ncc(CO)c(/C=N/NC(=O)c2cc3c(s2)CCCC3)c1O
- inhibition [1]: 40.9%
- inhibition [2]: 27.7%
- inhibition [3]: 76.8% (active)
- inhibition [4]: 94.7% (active)
- inhibition [5]: 77.2% (active)
- inhibition [6]: 82.6% (active)

Structure (SMILES): CCOc1cc(/C=C2\N=C(SC(C)C(N)=O)N(c3ccc(OC(F)F)cc3)C2=O)ccc1O (stereo not drawn)
- inhibition [1]: 27.6%
- inhibition [2]: 58% (active)
- inhibition [3]: 59.3% (active)
- inhibition [4]: 65.4% (active)
- inhibition [5]: 73% (active)
- inhibition [6]: 73.1% (active)

Structure (SMILES): Cc1ccc(C(=O)C[n+]2cc(-c3ccc(C)cc3)n3c2CCCCC3)cc1
- inhibition [1]: 25.2%
- inhibition [2]: 53.5% (active)
- inhibition [3]: 38% (active)
- inhibition [4]: 80.2% (active)
- inhibition [5]: 75.7% (active)
- inhibition [6]: 70.4% (active)

Structure (SMILES): c1ccc(CCNc2nc(-c3ccccn3)nc3ccccc23)cc1
- inhibition [1]: 22.7%
- inhibition [2]: 41% (active)
- inhibition [3]: 58.5% (active)
- inhibition [4]: 91.9% (active)
- inhibition [5]: 82.7% (active)
- inhibition [6]: 69.1% (active)

Structure (SMILES): C[C@H]1CCC/C=C/[C@@H]2C[C@H](O)C[C@H]2[C@H](O)[C@H](S(=O)c2ccc(O)cc2)CC(=O)O1 (stereo partly drawn)
- inhibition [1]: 71.7% (active)
- inhibition [2]: 77.6% (active)
- inhibition [3]: 77.7% (active)
- inhibition [4]: 84.4% (active)
- inhibition [5]: 76.6% (active)
- inhibition [6]: 77.6% (active)

Structure (SMILES): NC(=O)c1ccc(N2CCN(S(=O)(=O)c3cccs3)CC2)c([N+](=O)[O-])c1
- inhibition [1]: -7.6%
- inhibition [2]: 34.7% (active)
- inhibition [3]: 21%
- inhibition [4]: 64.7% (active)
- inhibition [5]: 63.9% (active)
- inhibition [6]: 46.1% (active)

Structure (SMILES): O=S(=O)(NCC1CCCO1)c1ccc(-c2ccc(S(=O)(=O)NCC3CCCO3)cc2)cc1 (stereo not drawn)
- inhibition [1]: 9.93%
- inhibition [2]: 41.9% (active)
- inhibition [3]: 24.6%
- inhibition [4]: 69.5% (active)
- inhibition [5]: 61.2% (active)
- inhibition [6]: 56.7% (active)

Structure (SMILES): COc1cc2c(c(OC)c1OC)-c1ccc(SC)c(=O)cc1C(NC=O)CC2 (stereo not drawn)
- inhibition [1]: 44.5% (active)
- inhibition [2]: 15.7%
- inhibition [3]: 67% (active)
- inhibition [4]: 65.8% (active)
- inhibition [5]: 69.7% (active)
- inhibition [6]: 54.5% (active)

Structure (SMILES): C[n+]1c2n(c3ccccc31)N=C(c1ccc(-c3ccccc3)cc1)CS2
- inhibition [1]: 36.6%
- inhibition [2]: 52.8% (active)
- inhibition [3]: 32.7% (active)
- inhibition [4]: 87.7% (active)
- inhibition [5]: 78.2% (active)
- inhibition [6]: 72.8% (active)

Structure (SMILES): Cc1ccc2c(c1C)-c1c(ccc(C)c1C)C(=O)C2=O
- inhibition [1]: 58% (active)
- inhibition [2]: 34.3% (active)
- inhibition [3]: 64.4% (active)
- inhibition [4]: 72% (active)
- inhibition [5]: 80.5% (active)
- inhibition [6]: 73.8% (active)

Structure (SMILES): CC(C)(C)c1ccc(C2CC2C(=O)N/N=C\c2ccc[nH]2)cc1 (stereo not drawn)
- inhibition [1]: 39.8%
- inhibition [2]: 81.5% (active)
- inhibition [3]: 80.9% (active)
- inhibition [4]: 105% (active)
- inhibition [5]: 92% (active)
- inhibition [6]: 87.4% (active)

Structure (SMILES): CCN1/C(=C/c2ccc3cc(C)ccc3[n+]2CC)Sc2cc(C)ccc21
- inhibition [1]: 26.1%
- inhibition [2]: 64% (active)
- inhibition [3]: 39.8% (active)
- inhibition [4]: 108% (active)
- inhibition [5]: 75.6% (active)
- inhibition [6]: 83.3% (active)

Structure (SMILES): Cc1ccnc(NC(=O)CCCOc2cc(=O)n(C)c3ccccc23)c1
- inhibition [1]: 3.13% and 25%
- inhibition [2]: -1.88% and -14.4%
- inhibition [3]: 61% (active) and 59.3% (active)
- inhibition [4]: 91.4% (active) and 81.7% (active)
- inhibition [5]: 67.8% (active) and 59.8% (active)
- inhibition [6]: 23.5% and 8.09%

Structure (SMILES): CN(CCOc1ccc(Cl)cc1)C(=O)c1cccc(S(=O)(=O)N2CCN(c3ccc(F)cc3)CC2)c1
- inhibition [1]: 24.4%
- inhibition [2]: 41.2% (active)
- inhibition [3]: 24.3%
- inhibition [4]: 60.9% (active)
- inhibition [5]: 63.8% (active)
- inhibition [6]: 53.2% (active)

Structure (SMILES): CCCC(=O)NC(c1ccc(N(C)C)cc1)c1ccc2cccnc2c1O (stereo not drawn)
- inhibition [1]: 78.2% (active)
- inhibition [2]: 77% (active)
- inhibition [3]: 91.9% (active)
- inhibition [4]: 104% (active)
- inhibition [5]: 91.3% (active)
- inhibition [6]: 89.2% (active)

Structure (SMILES): CCCCCc1ccc(OCCCC[n+]2cccc(C)c2)c(CCCCC)c1
- inhibition [1]: 17.4%
- inhibition [2]: 39% (active)
- inhibition [3]: 31.7% (active)
- inhibition [4]: 74.2% (active)
- inhibition [5]: 68.9% (active)
- inhibition [6]: 71.2% (active)
